From PubChem BioAssay (EPA / NIEHS)
Some structures have more than one record in an assay (separate samples or runs), and their calls can disagree. Activity calls are given as the source filed them. How the source made its calls: active means hit-call score of the fitted dose curve at least 0.9, where 1 is the maximum; inactive means score below 0.9.

Tests used:
[1] = molecular target: CCAAT/enhancer-binding protein beta (Homo sapiens) (UniProt P17676); test: ATG_C_EBP_CIS: Attagene CIS-FACTORIAL HepG2 Assay for human CCAAT/Enhancer Binding Protein (C/EBP) beta (AID 2282927); conditions: HepG2 Attagene cis-factorial transcription factor reporter; actives raise or lower the signal
Chain of CCAAT/enhancer-binding protein beta (Homo sapiens) (P17676 whole entry, looked up): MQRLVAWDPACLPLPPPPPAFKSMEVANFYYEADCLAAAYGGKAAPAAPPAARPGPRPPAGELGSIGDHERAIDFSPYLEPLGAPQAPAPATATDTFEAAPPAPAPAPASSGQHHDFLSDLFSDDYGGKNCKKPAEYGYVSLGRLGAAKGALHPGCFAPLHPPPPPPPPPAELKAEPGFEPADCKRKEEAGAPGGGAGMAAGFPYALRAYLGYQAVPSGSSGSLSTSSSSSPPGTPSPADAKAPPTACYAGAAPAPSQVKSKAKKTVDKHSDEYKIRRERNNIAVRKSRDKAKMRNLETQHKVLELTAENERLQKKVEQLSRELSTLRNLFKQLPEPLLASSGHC
Summary of the method: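 HepG2, transient MRTU transfection, 24 h treatment. RT-PCR plus CE fluorescence; DMSO negative control, bidirectional fit.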

[2] = ATG_CMV_CIS: Attagene CIS-FACTORIAL HepG2 Assay for human CMV (Internal Marker) (AID 2282928); conditions: HepG2 CMV promoter reporter, transcription factor profiling; actives raise or lower the signal;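 further: endpoint acts as a background internal control marker rather than a target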
Summary of the method: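 Endogenous transcription factor activity read in HepG2 via transfected cis-promoter reporter units. After 24 h dosing, reporter mRNA measured by RT-PCR/capillary electrophoresis; gain or loss of signal fit relative to DMSO.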

[3] = ATG_DR4_LXR_CIS: Attagene CIS-FACTORIAL HepG2 Assay for human Liver X Receptor (LXR), DR4 submotif (AID 2282929); conditions: HepG2 Attagene DR4 cis-reporter, mRNA transcription; actives raise or lower the signal
Summary of the method: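 DR4 cis-reporter in HepG2, 24 h exposure. Detection: RT-PCR, 6-FAM labelling, CE fragment analysis. Endpoint fitted bidirectionally, DMSO = baseline.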

[4] = molecular target: Aryl hydrocarbon receptor (Homo sapiens) (UniProt P35869); test: ATG_Ahr_CIS: Attagene CIS-FACTORIAL HepG2 Assay for human Aryl Hydrocarbon Receptor (Ahr) (AID 2282930); conditions: HepG2 AhR cis-factorial reporter transcription; actives raise or lower the signal
Chain of Aryl hydrocarbon receptor (Homo sapiens) (P35869 whole entry, looked up): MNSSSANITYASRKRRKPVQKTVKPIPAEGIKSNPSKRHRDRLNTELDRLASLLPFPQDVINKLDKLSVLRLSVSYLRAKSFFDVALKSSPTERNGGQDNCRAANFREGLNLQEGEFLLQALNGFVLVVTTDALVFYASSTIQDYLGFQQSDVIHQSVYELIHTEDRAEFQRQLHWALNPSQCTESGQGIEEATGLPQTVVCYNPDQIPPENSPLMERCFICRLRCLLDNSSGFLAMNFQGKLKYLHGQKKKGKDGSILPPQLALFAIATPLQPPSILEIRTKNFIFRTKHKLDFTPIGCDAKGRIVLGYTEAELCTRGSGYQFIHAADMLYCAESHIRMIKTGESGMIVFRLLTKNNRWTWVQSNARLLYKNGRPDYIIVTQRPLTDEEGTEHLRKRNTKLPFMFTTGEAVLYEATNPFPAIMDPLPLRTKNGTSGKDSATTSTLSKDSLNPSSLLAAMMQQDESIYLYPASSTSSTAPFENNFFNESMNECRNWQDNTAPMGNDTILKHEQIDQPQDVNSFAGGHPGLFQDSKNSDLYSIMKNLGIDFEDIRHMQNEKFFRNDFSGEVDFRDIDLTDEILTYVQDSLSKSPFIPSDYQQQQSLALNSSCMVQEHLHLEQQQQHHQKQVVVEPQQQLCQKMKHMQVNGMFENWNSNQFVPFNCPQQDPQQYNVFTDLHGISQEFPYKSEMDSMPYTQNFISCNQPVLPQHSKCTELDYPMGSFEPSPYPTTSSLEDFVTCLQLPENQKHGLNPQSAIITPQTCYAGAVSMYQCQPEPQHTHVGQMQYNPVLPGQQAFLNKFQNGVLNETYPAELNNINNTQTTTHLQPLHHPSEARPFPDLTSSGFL
Summary of the method: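 Endogenous factor activity is tracked through cis-promoter reporter units transfected into HepG2 cells. Transcript levels at 24 h are read by fluorescent RT-PCR and capillary electrophoresis, with activity in either direction scored relative to DMSO.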

[5] = ATG_AP_1_CIS: Attagene CIS-FACTORIAL HepG2 Assay for human Activator Protein 1 (AP-1) (AID 2282931); conditions: HepG2 Attagene cis-factorial AP-1 reporter mRNA; actives raise or lower the signal
Summary of the method: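 Cis-regulated reporter units transiently expressed in HepG2 report endogenous transcription-factor activity. Signal: reporter mRNA at 24 h, via RT-PCR and fluorescent capillary electrophoresis. Endpoint derived by bidirectional fitting, DMSO as negative control.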

[6] = ATG_AP_2_CIS: Attagene CIS-FACTORIAL HepG2 Assay for human Activator Protein 2 (AP-2) (AID 2282932); conditions: HepG2 AP-2 cis-reporter, Attagene transcription factor profiling; actives raise or lower the signal
Summary of the method: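 HepG2 cells transiently transfected with cis-element reporter units and exposed for 24 h. Reporter mRNA measured by RT-PCR, FAM labelling, HpaI digestion and capillary electrophoresis. Changes in either direction fitted relative to DMSO.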

[7] = ATG_BRE_CIS: Attagene CIS-FACTORIAL HepG2 Assay for human Bone Morphogenetic Protein (BMP) Response Element (BRE) (AID 2282933); conditions: HepG2 BMP response element reporter, Attagene transcription factor profiling; actives raise or lower the signal
Summary of the method: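 After a 24 h chemical treatment, transiently transfected HepG2 cells were lysed for RNA; reporter transcripts were quantified by fluorescent RT-PCR and capillary electrophoresis, normalised to DMSO.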

[8] = molecular target: Retinoic acid receptor alpha (Homo sapiens) (UniProt P10276); test: ATG_DR5_RAR_CIS: Attagene CIS-FACTORIAL HepG2 Assay for human Retinoic Acid Receptor Alpha (RARE), DR5 submotif (AID 2282934); conditions: HepG2 Attagene cis-factorial RARE DR5 reporter, mRNA; actives raise or lower the signal
Chain of Retinoic acid receptor alpha (Homo sapiens) (P10276 whole entry, looked up): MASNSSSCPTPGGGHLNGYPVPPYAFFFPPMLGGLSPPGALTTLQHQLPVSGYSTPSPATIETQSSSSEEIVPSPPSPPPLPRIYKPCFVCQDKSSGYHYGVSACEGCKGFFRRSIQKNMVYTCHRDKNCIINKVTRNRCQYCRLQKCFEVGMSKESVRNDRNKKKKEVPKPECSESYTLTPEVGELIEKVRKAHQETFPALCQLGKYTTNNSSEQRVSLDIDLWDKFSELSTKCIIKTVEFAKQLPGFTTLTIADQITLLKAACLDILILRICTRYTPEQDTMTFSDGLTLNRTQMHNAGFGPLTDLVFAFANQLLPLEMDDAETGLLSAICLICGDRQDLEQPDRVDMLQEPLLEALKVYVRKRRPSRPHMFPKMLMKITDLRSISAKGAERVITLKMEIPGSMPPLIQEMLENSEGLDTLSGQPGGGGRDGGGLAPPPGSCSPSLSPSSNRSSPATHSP
Summary of the method: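 After 24 h of chemical exposure, transiently transfected HepG2 cells were lysed for total RNA; the DR5-regulated reporter transcript was quantified via RT-PCR and capillary electrophoresis, with activity fitted bidirectionally against DMSO.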

[9] = ATG_CRE_CIS: Attagene CIS-FACTORIAL HepG2 Assay for human cAMP Responsive Element (CRE) binding protein 3 (AID 2282926); conditions: HepG2 CRE cis-reporter, Attagene multiplexed mRNA; actives raise or lower the signal
Summary of the method: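 HepG2 cells transiently transfected with cis-element-driven multiple reporter transcription units; CRE reporter mRNA measured 24 h after dosing by RT-PCR, 6-FAM labelling, HpaI digestion and capillary electrophoresis. Bidirectional fit versus DMSO baseline.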

Measured: AC50

OCCCC(F)(F)C(F)(F)C(F)(F)C(F)(F)C(F)(F)C(F)(F)C(F)(F)F
active: [3] 35.6 µM | [6] 75.5 µM
inactive: [1] | [2] | [3] | [4] | [5] | [6] | [7] | [8]

OCC(F)(F)C(F)(F)C(F)(F)F
inactive: all assays above

c1ccc(B(c2ccccc2)c2ccccc2)cc1
active: [2] 71 µM | [3] 34.2 µM | [4] 32.8 µM
not listed: [9]
inactive: all other assays above

O=C(O)C(F)(OC(F)(F)C(F)(OC(F)(F)C(F)(F)C(F)(F)F)C(F)(F)F)C(F)(F)F (centres undefined)
not listed: [9]
inactive: all other assays above

O=C(O)C(F)(F)C(F)(F)OC(F)(F)F
inactive: all assays above

C=C(C)C(=O)OCC(F)(F)C(F)(F)C(F)(F)C(F)(F)C(F)(F)C(F)(F)C(F)(F)F
not listed: [9]
inactive: all other assays above

FC(F)(F)C(F)(F)CNCC(F)(F)C(F)(F)F
inactive: all assays above

C=C(C)C(=O)OCC(F)(F)C(F)(F)C(F)(F)F
inactive: all assays above

O=S(=O)(OCCOC(F)(F)F)C(F)(F)F
active: [4] 101 µM
inactive: [1] | [2] | [3] | [4] | [5] | [6] | [7] | [8]
